Consider 37 compounds from PubChem BioAssay (Tox21).

Test [1] in a line: qHTS assay to identify small molecule agonists of the RXR signaling pathway - cell viability counter screen (AID 1159529). Further: nearly all actives have a fitted effect of over 50% in size. Further: potency means the concentration at half of the fitted maximal effect. A digest of the protocol:
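Counter screen: CellTiter-Glo luminescence. Cells: RXR-alpha-UAS-bla HEK 293T. Medium: 2% charcoal-stripped FBS. Treatment: 16 h, 37 C. Reagent incubation: 30 min, RT.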

Test [2] can be described thus: qHTS assay to identify small molecule antagonists of the retinoid acid receptor (RAR) signaling pathway - cell viability counter screen (AID 1159551). Further: nearly all actives have a fitted effect of over 35% in size. A digest of the protocol: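 C3RL4 RARE-luciferase line; cpds + retinol 1 uM final, 6 h, 37 C/5% CO2; CellTiter-Glo ATP luminescence, 30 min RT.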
Test [3] is described as follows: qHTS assay to identify small molecule agonists of the retinoic acid receptor (RAR) signaling pathway (AID 1159553). Further: potency means the concentration at half of the fitted maximal effect. The procedure, abridged: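 RARE-luc C3RL4 cells; overnight attachment 37 C/5% CO2; compound (DMSO) 6 hr; luciferase reagent, 30 min RT; luminescence read-out.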
The nature of test [4]: qHTS assay to identify small molecule antagonists of the retinoic acid receptor (RAR) signaling pathway (AID 1159552; further: nearly all actives have a fitted effect of over 50% in size; further: potency means the concentration at half of the fitted maximal effect). A digest of the protocol: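 Antagonism of retinol-induced RARE reporter activity was measured in C3RL4 cells. Exposure to compounds and 1 uM final retinol lasted 6 hr at 37 C, with luminescence as endpoint.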
A short description of test [5]: qHTS assay to identify small molecule antagonists of the estrogen related receptor (ERR) signaling pathway (AID 1224819; further: potency means the concentration at half of the fitted maximal effect; nearly all actives have a fitted effect of over 50% in size). A digest of the protocol:
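Luminescence readout (One-Glo, 30 min, RT) of ERR cell line after 18 h compound exposure at 37 C; cells seeded 2,000/well, pre-incubated 6 h, compounds pinned from DMSO stocks.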

Test [6] in a line: qHTS assay to identify small molecule agonists of the estrogen related receptor (ERR) signaling pathway (AID 1224820). A digest of the protocol:
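Following a 6 h settling period, 2,000 ERR cells per well receive DMSO-dissolved compounds by pin tool and incubate 18 h at 37 C; agonist activity is scored from One-Glo luminescence read 30 min post-addition.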

Records with an inconclusive call do not appear. The source made the active and inactive calls. The call rests on the fitted dose curve; in most records, active means well fitted curve in the direction sought with a large enough effect in the repeat runs; inconclusive means weak or mixed curves; inactive means no such curve, though single readings can be large; an effect the other way counts as inactive or inconclusive.

On to `CO[C@H]1C=CO[C@@]2(C)Oc3c(C)c(O)c4c(O)c(c5c(c4c3C2=O)=NC2(CCN(CC(C)C)CC2)N=5)NC(=O)/C(C)=C\C=C/[C@H](C)[C@H](O)[C@@H](C)[C@@H](O)[C@@H](C)[C@H](OC(C)=O)[C@@H]1C`, for which the Potency result in test [1], in test [2] and in test [3] was “inactive” throughout.
Consider `Nc1ccc(Cl)cc1[N+](=O)[O-]`, for which the Potency entry in test [1], in test [2] and in test [3] was “inactive” each time.
Regarding `CCC(C)=O`, the Potency result in test [1], in test [2] and in test [3] was “inactive” each time.
Turning to `CCCCC(CC)C(=O)OCCOCCOCCOCCOC(=O)C(CC)CCCC` (centres undefined), the Potency result in test [1], in test [2], in test [4] and in test [3] was “inactive” throughout.
For the compound `CCOC(=N)CC(=O)OCC`, the Potency entry in test [1], in test [2], in test [4] and in test [3] was “inactive” throughout.
With `CCC(C)(C)C1CCC(O)CC1` (centres undefined), the Potency result in test [1], in test [2], in test [4] and in test [3] was “inactive” each time.
In the case of `Cc1ccc(S(=O)(=O)NC2CCCCC2)cc1`, the Potency result in test [1], in test [2] and in test [3] was “inactive” in each case.
Consider `O=C(O)Cc1ccc(-c2ccccc2)cc1`, for which the Potency result in test [1], in test [2], in test [4] and in test [3] was “inactive” throughout.
In the case of `CCCCCCCCCCOS(=O)(=O)O`, the Potency entry in test [1], in test [2], in test [4] and in test [3] was “inactive” each time.
Consider `CC(C)CCCCCOC(=O)CCCCC(=O)OCCCCCC(C)C`, for which the Potency result in test [1], in test [2], in test [4] and in test [3] was “inactive” throughout.
`CC(=O)Nc1ccc(N)cc1`: the Potency entry in test [1], in test [2] and in test [3] was “inactive” in each case.
In the case of `Brc1cc(-c2ccc(Br)c(Br)c2Br)cc(Br)c1Br`, the Potency in test [1] is 10.8 µM (active). Moreover, the Potency entry in test [2] and in test [3] was “inactive” throughout.
With `CC(=O)Oc1ccc2c(c1)CC[C@@H]1[C@@H]2CC[C@]2(C)[C@@H](O)CC[C@@H]12`, the Potency result in test [1], in test [2] and in test [3] was “inactive” each time.
In the case of `CCCCCCCCCCCC(=O)[O][Sn]([CH2]CCC)([CH2]CCC)[O]C(=O)CCCCCCCCCCC`, the Potency entry in test [1], in test [2] and in test [3] was “inactive” throughout. For the same compound, the Potency in test [4] was 29.8 µM (active).
Turning to `CC1=CC(O)CC(C)(C)C1` (centres undefined), the Potency entry in test [1], in test [2], in test [4] and in test [3] was “inactive” throughout.
Consider `CN(C)C(=O)Nc1ccc(Oc2ccc(Cl)cc2)cc1`, for which the Potency result in test [1], in test [2] and in test [4] was “inactive” throughout. Also, the Potency in test [3] is 61.1 µM (active).
For the compound `N#C/C(=C1/SC[C@@H](c2ccc(Cl)cc2Cl)S1)n1ccnc1`, the Potency result in test [1], in test [2] and in test [3] was “inactive” each time.
As for `CCC(Cc1ccccc1)(C(=O)c1ccc(N2CCOCC2)cc1)N(C)C` (centres undefined), the Potency result in test [1], in test [2] and in test [3] was “inactive” in each case.
For the compound `CC(=O)N(c1onc(C)c1C)S(=O)(=O)c1ccc(N)cc1`, the Potency result in test [1], in test [2], in test [4] and in test [3] was “inactive” in each case.
`CC(C)c1nnc2ccc(-c3ocnc3-c3cc(F)ccc3F)cn12`: the Potency entry in test [1], in test [2] and in test [3] was “inactive” each time. Besides, in test [4], the Potency was 27.3 µM (active).
Regarding `O=C(OCCOCCO)c1ccccc1Nc1cccc(C(F)(F)F)c1`, the Potency entry in test [1], in test [2], in test [4] and in test [3] was “inactive” in each case.
As to `CCCCN(CCCC)C(=S)SSC(=S)N(CCCC)CCCC`, the Potency in test [1] was 48.5 µM (active); in test [3], 1.52 µM (active). For the same compound, the Potency result in test [2] and in test [4] was “inactive” throughout.
With `O=C(CCCCCCCCC#CI)Oc1ccccc1`, the Potency entry in test [1], in test [2] and in test [3] was “inactive” each time.
As for `COc1ccc(CCC(=O)c2c(O)cc(O[C@@H]3O[C@H](CO)[C@@H](O)[C@H](O)[C@H]3O[C@@H]3O[C@@H](C)[C@H](O)[C@@H](O)[C@H]3O)cc2O)cc1O`, the Potency entry in test [1], in test [2], in test [4] and in test [3] was “inactive” throughout.
Consider `O=C(O)c1ccccc1NCCc1ccccc1`, for which the Potency result in test [1], in test [2] and in test [4] was “inactive” throughout. Also, in test [3], the Potency was 23.7 µM (active).
For `CCCCCCOC(=O)C(C)C`, the Potency entry in test [1], in test [2], in test [4] and in test [3] was “inactive” throughout.
Turning to `Cc1cc(O)c2c(O)c3c(O)cccc3cc2c1`, the Potency result in test [1], in test [2], in test [4] and in test [3] was “inactive” throughout.
Turning to `CC(C)(C)CC(C)(C)c1ccc(OCCO)cc1`, the Potency result in test [2], in test [4] and in test [3] was “inactive” throughout.
Regarding `CN(C)CCOC1=Cc2ccccc2Sc2ccc(Cl)cc21`, the Potency result in test [2] and in test [3] was “inactive” each time.
As for `Cc1oc(C)c(C(=O)Nc2ccccc2)c1C`, the Potency result in test [1], in test [4] and in test [3] was “inactive” in each case.
On to `CCc1nn(CCCN2CCN(c3cccc(Cl)c3)CC2)c(=O)n1CCOc1ccccc1`, for which the Potency entry in test [2] was “inactive”.
Turning to `CCOC(=O)CC(=O)C(=O)OCC`, the Potency result in test [2], in test [4] and in test [3] was “inactive” in each case.
On to `Fc1ccccc1[C@@H](F)COC1CCC(Nc2ncnc3[nH]ncc23)CC1` (some centres undefined), for which the Potency entry in test [2], in test [4] and in test [3] was “inactive” in each case.
As to `CCNC(=O)N1CCN(CCCC(c2ccc(F)cc2)c2ccc(F)cc2)CC1`, the Potency result in test [2] and in test [3] was “inactive” throughout. Besides, in test [5], the Potency is 8.1 µM (active). For the same compound, in test [6], the outcome was inactive.
With `CC1=C(/C=C/C(C)=C\C=C\C(C)=C\C(=O)O)C(C)(C)CCC1`, the Potency entry in test [2] and in test [4] was “inactive” in each case. In addition, in test [3], the Potency is 0.0686 µM (active).
Take `CC(=O)[C@H]1CC[C@H]2[C@@H]3C=CC4=CC(=O)CC[C@@]4(C)[C@@H]3CC[C@]12C`: the Potency result in test [2], in test [4] and in test [3] was “inactive” each time.
Take `NC(=O)Cn1c(=O)cc(CCN2CCN(c3nccc4sccc34)CC2)c2ccc(F)cc21`: the Potency result in test [2] is “inactive”.
